Shown are actives, neighbours in structure and some others; about 1.9% of the full set was active somewhere.
Menin MLL FP TR: qHTS Assay for Inhibitors Targeting the Menin-MLL Interaction in MLL Related Leukemias: Competition With Texas Red Labeled MLL-derived Mutant Peptide; O00255; Menin + Texas Red MLL mutant peptide, fluorescence polarization; Potency, µM (doses to about 61.6 µM), for the others: at the top dose FP activity change, negative = inhibition, usual class: inhibitors; 270,000 compounds, 0.23% hits; active means well fitted inhibition curve with a large enough effect in the polarisation, with a control signal flat, not every such curve was filed as active; inconclusive means small, poorly fitted or top-dose-only effect, or effect the other way, or a change in a side signal; inactive means no such curve, though single readings can be large or run the other way; the % refers to the polarisation; further: potency means the concentration at half of the fitted maximal effect; % of control where 0% means no effect
Menin MLL FP FL: qHTS Assay for Inhibitors Targeting the Menin-MLL Interaction in MLL Related Leukemias: Competition With Fluorescein Labeled MLL-derived Peptide | Fluorescence polarization, fluorescein-MLL peptide displacement from menin | FP activity change, % at 61.4 µM | 290,000 tested, under 10 active; active means well fitted curve in the direction sought with a large enough effect in the polarisation, not every such curve was filed as active; inconclusive means small, poorly fitted or top-dose-only effect, or effect the other way, or a change in a side signal; inactive means no such curve, though single readings can be large or run the other way; the % refers to the polarisation; further: % of control where 0% means no effect
PINK1 modulator: A Quantitative High throughput Screen to Identify Chemical Modulators of PINK1 Expression. PINK1 immunofluorescence, high-content cytometry, 24 h. Potency, µM (titrated, usually from 76.6 µM), without a hit: top-dose activation (PINK1 increase), most hits filed as activators. 410,000 compounds, 0.2% hits. AID 624263, 2012; active means well fitted activation curve with a large enough effect; inconclusive means small, poorly fitted or top-dose-only effect; cell line not stated here; further: potency means the concentration at half of the fitted maximal effect; % of control where 0% means no effect; nearly all actives have a fitted effect of over 65% in size
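Stable cell line, 250 cells/well, 12 h attachment; compounds pinned at 5 concentrations, 24 h; CCCP control. Fixed with nuclear dye, primary antibodies 12 h at 10 degrees C, secondary plus cell stain; laser-scanning cytometer read.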
Epigenetic reg: Quantitative High-Throughput Screen for Regulators of Epigenetic Control | Potency, µM (highest dose often 53.9 µM), without a hit: at the highest dose GFP activation, most hits filed as activators | murine LDR cells, GFP reporter derepression, 30 h | 280,000 compounds, 0.2% hits | AID 1865, 2009; active means well fitted activation curve with a large enough effect; inconclusive means small, poorly fitted or top-dose-only effect; further: potency means the concentration at half of the fitted maximal effect; % of control where 0% means no effect; nearly all actives have a fitted effect of over 60% in size
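Readout is the number of GFP-expressing murine LDR cells, counted by cytometry following washing. Cells were treated with compound for 30 h at 37 C; the stably integrated CMV-GFP locus is normally silent.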
ClpP mod: qHTS Assay for Activators of ClpP | ATP-dependent Clp protease proteolytic subunit (Bacillus subtilis (strain 168)), P80244 | purified B. subtilis ClpP, FRET peptide cleavage, 20 min | Potency, µM (top dose mostly 57.5 µM), without a hit: at the highest dose activity change, negative = active | 340,000 compounds, 1.9% hits; active means well fitted falling curve with a large enough effect; inconclusive means small, poorly fitted or top-dose-only effect; inactive means no such curve, though single readings can be large or run the other way; further: potency means the concentration at half of the fitted maximal effect; the source files actives as falling curves though it sought activators and does not explain the sign; nearly all actives have a fitted effect of over 65% in size
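Buffer: 100 mM Tris/HCl pH8, 100 mM KCl, 0.05% low protease BSA, 2.5% glycerol, 0.01% Tween-20. ClpP 10 microg/mL final; 20 min RT; delta FRET normalized to ADEP and DMSO controls.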
MLL CXXC-DNA inh: qHTS Fluorescence Polarization Assay for Inhibitors of MLL CXXC domain - DNA interaction. MLL-CXXC / FITC-HOXA9 DNA fluorescence polarization. AID 2662, 2010. 290,000 compounds, 0.037% hits. Potency, µM (series often up to 115 µM), inactives show top-dose activity change, negative = inhibition, actives largely listed as inhibitors; active means well fitted inhibition curve with a large enough effect in the polarisation, with a control signal flat, not every such curve was filed as active; inconclusive means small, poorly fitted or top-dose-only effect, or effect the other way, or a change in a side signal; inactive means no such curve, though single readings can be large or run the other way; the % refers to the polarisation; further: potency means the concentration at half of the fitted maximal effect
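Steps: dispense CXXC domain solution (7 uM) → pin compounds or unlabeled HOX-A9 DNA control → 5 min ambient → add FLSN-HOX-A9 solution (50 nM) → spin → 30 min ambient → fluorescence polarization. Tris pH 7.5/NaCl/DTT/BSA buffer.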
The depositor's hits bear a star; ? = inconclusive; · = no result given; [ ] = dose if it differs, or a comment.

SMILES	Menin MLL FP TR	Menin MLL FP FL	PINK1 modulator	Epigenetic reg	ClpP mod	MLL CXXC-DNA inh
CCCCC1(CCCC)C(=O)NC(=Nc2cccc(C)c2)NC1=O	?	7	16µM*	1%	-2%	-10%
COc1ccc(-c2cn(CCO)nc2-c2ccc(OC)cc2)cc1	?	-1	0%	·	·	?
CC(C)(C)c1cc([N+](=O)[O-])cc(C(C)(C)C)c1O	?	7	5µM*	-2%	3%	12%
COCCCn1c(N)c(C(=O)NCCC(C)C)c2nc3ccccc3nc21	-15%	4	11%[38.3 µM]	1%	32µM*	-12%
O=C(C/C=N\OCc1c(Cl)cccc1Cl)Oc1ccc(Cl)cc1Cl	7%	2	15%	-1%	-2%	125%
O=C(c1ccc(Cl)cc1)N1CCC2(CC1)OCCO2	4%	-5	2%	·	-1%	0%
CN(C)C(=O)Oc1ccc(-c2cn3cc(C(F)(F)F)ccc3n2)cc1	0%	0	2%	1%	10µM*	7%
CCOP(=O)(OCC)C(O)c1cccc([N+](=O)[O-])c1 (centres undefined)	3%	0	-1%	-1%	1%	0%
CN1C(=O)C(=Cc2ccc(N3CCCCC3)o2)C(=O)N(C)C1=S	25µM*	?	19%	6%	-1%	84%
CC(=O)Nc1ccc(S(=O)(=O)N(C)CCOCc2ccccc2)cc1	-2%	5	-3%	0%	22µM*	2%
Cc1cc(O)c2c(c1)C(=O)C13C(=C2O)C(=O)[C@H]2[C@@H](O)[C@@H]1[C@H]1[C@H](O)[C@@H]3C(=O)C3=C(O)c4c(O)cc(C)cc4C(=O)C312 (some centres undefined)	·	·	28µM*	·	2%	·
CC(C)(C)C(=O)C(Oc1ccc(Cl)cc1)n1ccnc1 (centres undefined)	-10%	?	·	·	·	-27%
O=[N+]([O-])c1ccc(-c2ccc(C=Nc3cccc4ccccc34)o2)cc1	?	-2	1%[38.3 µM]	4%	18µM*	-4%
COc1ccc(CCNC(=O)c2c(N)n(CCN3CCOCC3)c3nc4ccccc4nc23)cc1OC	4%	9	-1%[38.3 µM]	-1%	-21%	12%
CCOP(=O)(OCC)c1ccc(OP(=O)(c2cccc([N+](=O)[O-])c2)c2cccc([N+](=O)[O-])c2)cc1	·	3	2%	1%	35µM*	-3%
Cc1cc(I)ccc1Nc1c(C(=O)NOCC2CC2)cc(F)c(F)c1F	?	0	·	·	·	·
Cc1ccc(C)c(S(=O)(=O)c2nnn3c2nc(N2CCCC2)c2sccc23)c1	·	·	0%	5%	?	·
COc1ccc(-[n+]2c(-c3ccccc3)cc(-c3ccccc3)cc2-c2ccccc2)cc1	·	·	16µM*	·	-1%	·
Cc1cccc2c3c(ccc12)C1=C(C(=O)C3=O)[C@@H](C)CO1	?	0	·	·	·	·
O=C(COC(=O)c1ccc(O)cc1)Nc1ccc(Cl)cc1C(=O)c1ccccc1	?	2	23%	0%	·	13%
CCOC(=O)c1c(N)n(Cc2ccco2)c2nc3ccccc3nc12	-6%	?	4%	-3%	5%	-5%
O=[N+]([O-])c1c2ccccc2cc2ccccc12	·	·	2%	·	-1%	·
COCCOC(=O)c1c(C)n(C)c2ccc(OC(=O)N(C)C)cc12	-13%	0	5.6µM*	-9%	1%	-3%
